Source: PubChem BioAssay
D1 ag = agonists of human D1 dopamine receptor | P21728 | HEK293 T-REx D1 cells, calcium flux, agonist mode | activation, % at 2 µM | 1% of 360,000 active | AID 504660
Target sequence (P21728 whole entry, looked up): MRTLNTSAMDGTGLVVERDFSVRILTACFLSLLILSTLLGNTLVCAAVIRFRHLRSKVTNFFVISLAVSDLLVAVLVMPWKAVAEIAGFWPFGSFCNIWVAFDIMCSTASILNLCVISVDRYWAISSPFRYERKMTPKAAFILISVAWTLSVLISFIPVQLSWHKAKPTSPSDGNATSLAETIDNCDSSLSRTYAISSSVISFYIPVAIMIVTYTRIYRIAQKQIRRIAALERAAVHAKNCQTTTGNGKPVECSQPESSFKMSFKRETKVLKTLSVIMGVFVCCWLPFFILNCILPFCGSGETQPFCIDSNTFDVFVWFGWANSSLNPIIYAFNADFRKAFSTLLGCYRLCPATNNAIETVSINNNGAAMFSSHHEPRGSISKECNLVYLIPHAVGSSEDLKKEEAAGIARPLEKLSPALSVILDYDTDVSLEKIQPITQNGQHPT
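Inducible HEK293 T-REx D1 cells, force-coupled to calcium signalling, were plated at 4000 cells/well with tetracycline and held overnight at 30 C. After no-wash calcium dye loading, compound-evoked calcium rise over 180 s flagged agonists.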
TRHR PAM = allosteric enhancers of human TRH receptor. 0.66% of 360,000 active. enhancement, % at 2 µM. TRHR cells, fluo-8 calcium fluorescence, EC20 TRH enhancement. AID 493056. P34981; in the data active = enhancement above about 30%
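TRHR-expressing cells loaded with fluo-8 calcium dye were read kinetically (ex 480/em 530) during compound addition, then stimulated with an EC20 of TRH (10 nM final). Enhancement of the Gq-mediated intracellular calcium response was scored.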
D1 antag = human D1 dopamine receptor antagonism. HEK293 TREx D1 cells, calcium flux, dopamine EC80; active compounds read low. activity change, negative = inhibition, % at 10 µM. 3.2% of 360,000 active. P21728; in the data active = activity change below about -30%
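Tetracycline-induced HEK293 Trex D1 cells, force-coupled to calcium, dye-loaded; compounds added and read 180 s, then EC80 dopamine added and calcium flux tracked kinetically another 180 s.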
D1 potentiator = enhances dopamine response at the human D1 receptor | 0.036% of 360,000 active | HEK293 TREx D1 cells, calcium flux, dopamine EC20 potentiation | P21728 | potentiation, % at 10 µM; in the data active = potentiation above about 30%
TRHR agonist = TRH receptor (human) agonism; P34981; 0.18% of 360,000 active; AID 493084; activation, % at 2 µM; TRHR cells, calcium flux fluo-8, FDSS agonist mode
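Fluo-8-loaded TRHR cells; 10 s baseline, compound added, kinetic Ca2+ fluorescence read 1/s, agonist mode.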
LDHA inh = LDHA (human) enzyme inhibition. activity change, % (values are at about 110 or 230 µM). P00338. purified LDHA, NADH/diaphorase-resazurin fluorescence; active compounds read low. 0.15% of 480,000 active; in the data active = activity change below about -30%
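Resorufin fluorescence (ex540/em590), read at 0 and 20 min after diaphorase/resazurin addition, reports the NADH left after a 5 min room-temperature reaction of 2 nM human LDH5 with 0.06 mM NADH and 0.2 mM pyruvate.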
Hits are given with their value; 0 = inactive; - = no result shown; ! = not confirmed by another sample. Only some compounds are listed: those with a hit (about 3.6% of all), similar ones and a draw of the others. Cut-off read from the data, not from the text of the source, unless noted: active = activation above about 30%; inactive = the rest.

SMILES	D1 ag	TRHR PAM	D1 antag	D1 potentiator	TRHR agonist	LDHA inh
Cc1cc(C)c(S(=O)(=O)NCc2ccc3c(c2)OCO3)cc1C	0	0	0	0	0	0
Cc1cc2c(cc1C)NC(c1c(C)n(C)n(-c3ccccc3)c1=O)C1=C(CC(C)(C)CC1=O)N2 (stereo unspecified)	81.4	0	0	0	42.9	0
N#Cc1ccc(NC(=O)COC(=O)CSc2nnc(-c3ccc(Cl)cc3)o2)cc1	0	0	-37	0	0	0
O=C(CCl)Nc1ccc2c(c1)CCC2	-	-	-	-	-	0
Cn1cc(C2c3ccccc3C(=O)N2CC(N)=O)c2ccccc21 (stereo unspecified)	-	-	-	-	-	0
CC(=O)c1ccc(OCc2cc(C(=O)N3CCCCCCC3)no2)cc1	0	0	-37.7	0	0	0
Cc1ccc(S(=O)(=O)NCC(=O)N(CC(=O)NCc2ccco2)C2CCCC2)cc1	0	0	-38.4	0	0	0
O=C(NCCCn1ccnc1)c1cccc(S(=O)(=O)Nc2ccc(Br)cc2)c1	51	36	0	0	0	0
COc1ccc(/C=C(\NC(=O)c2ccc(C)cc2)C(=O)NC(CC(C)C)C(=O)O)cc1 (stereo unspecified)	-	-	-	-	-	0
Cc1ccc(C)c(NC(=O)C2CCN(S(=O)(=O)c3cccs3)CC2)c1	-	-	-	-	-	0
O=C(O)Cn1cc(/C=N/NC(=O)c2cc3cc(Br)ccc3o2)c2ccccc21	0	0	-33	0	0	0
COc1ccc(NC(=O)N2CCCCCC2)cc1	0	0	-37	0	0	0
CC(C)CN(C(=O)CSc1nnc(-c2ccco2)o1)c1c(N)n(Cc2ccccc2)c(=O)[nH]c1=O	0	0	-38	0	0	0
CS(=O)(=O)n1nc(-c2cccnc2)nc1NCc1ccccc1	0	0	0	0	0	0
COc1ccc(C(=O)Nc2cccc3ccc(C)nc23)cc1	-	-	-	-	-	0
CN1CCN(CCCNC(=O)c2ccc(NC(=O)C3=CSCCO3)cc2)CC1	0	0	0	0	0	0
Cc1ccc(C(C)NC(=S)NCc2ccc(F)cc2)cc1C (stereo unspecified)	0	0	-30.5	0	0	0
O=S(=O)(c1ccc(F)cc1)N1CCN(C(=S)NCc2ccccc2)CC1	0	0	-31	0	0	0
CCC(=O)N1CCc2cc(S(=O)(=O)NC(C(=O)NCc3ccccc3)C(C)C)ccc21 (stereo unspecified)	0	0	0	0	0	0
Cc1n[nH]c(C)c1N1C(=O)c2cccc3c(N4CCCCCC4)ccc(c23)C1=O	281	0	0	0	126	0
CC(=O)c1c(Cl)nc2ccc(Cl)cc2c1-c1ccccc1	-	-	-	-	-	0
O=C(Nc1noc2ccccc12)c1ccc(F)cc1	0	46.0	0	0	0	0
N=C(N)N1CCN(c2ccccc2)CC1	-	-	-	-	-	0
COCCN1C(=O)/C(=C/c2ccc(N3CCCC3)cc2)SC1=S	258	0	0	0	44	0
C/C(=N\NC(=O)c1ccc(Cl)c(Cl)c1)c1ccccn1	0	0	-38	0	0	0
SMILES	D1 ag	TRHR PAM	D1 antag	D1 potentiator	TRHR agonist	LDHA inh
O=C(O)COc1ccc2c(=O)c(-c3ccccc3)coc2c1	-	-	-	-	-	0
O=C(NNc1c(F)c(F)cc(F)c1F)c1ccco1	-	-	-	-	-	0
Cc1cccc(C)c1-n1nnnc1SCc1nc(N)nc(N(C)C)n1	-	-	-	-	-	0
COc1ccc(S(=O)(=O)N2CCN(C(=O)Nc3ccccc3OC)CC2)cc1	0	0	-37	0	0	0
Cc1cc2ccccc2c(=O)n1CC(=O)NCC(=O)N1CCN(c2cccc(Cl)c2)CC1	0	0	0	0	0	0
COc1ccc(N2CCN(C(=O)c3cn(CC4CCCCC4)nn3)CC2)cc1	0	0	-34	0	0	0
O=C(NCCN1CCCCC1)Nc1ccc(Br)cc1	0	0	-59.9	0	0	0
COc1ccc(NC(=O)Cn2nnc(C(=O)Nc3ccccc3C)c2N)cc1	0	0	-64.4	0	0	0
O=[N+]([O-])c1cccc(/C=N/c2nc3c(s2)CCCC3)c1	-	-	-	-	-	0
CC(=O)NC(c1ccc([N+](=O)[O-])cc1)c1c(O)ccc2ccccc12 (stereo unspecified)	0	0	0	0	0	0
N#Cc1c(-c2ccc3c(c2)OCO3)csc1N	0	0	0	0	0	0
Cc1cc(OCC(=O)NC(C)C)cc(C)c1Cl	0	0	-31.5	0	0	0
CCOC(=O)N1CCN(Cc2nc3cc(NC(=O)c4ccccc4Cl)ccc3n2CC)CC1	-	-	-	-	-	0
COc1ccc(N2CCN(C(=O)C3CCCN(S(=O)(=O)c4ccc5c(c4)oc(=O)n5C)C3)CC2)cc1 (stereo unspecified)	0	0	-45.3!	0	0	0
CCOC(=O)C1=C(C)NC(=O)CC1c1ccccc1F (stereo unspecified)	-	-	-	-	-	0
Cc1csc(NC(=O)c2cc(-c3ccco3)nc3ccccc23)n1	0	0	-31	0	0	0
CCCCSc1nnc2c(n1)[nH]c1ccccc12	0	0	0	0	0	0
Cc1ccccc1-n1nnnc1SCC(=O)Nc1ccc(N2CCN(C)CC2)cc1	0	0	-77	0	0	0
COc1ccc(C(=O)Nc2ccc3oc(-c4ccccc4C)nc3c2)cc1OC	-	-	-	-	-	0
COc1ccc(NC(=O)c2c(C)nn(Cc3ccccc3)c2C)cc1S(=O)(=O)N(C)C	0	0	0	0	0	0
O=C(O)CSc1ccc(Cl)c(Cl)c1Cl	-	-	-	-	-	0
O=C1c2ccccc2C(O)N1c1ccc(Cl)cc1 (stereo unspecified)	0	0	0	0	0	0
O=C(NCCc1cccc2cccnc12)c1cc(-c2ccccn2)nc2ccccc12	-	-	-	-	-	0
CCc1ccc(NC(=O)CNC(=O)Cn2c(C)cc3ccccc3c2=O)cc1	0	0	0	0	0	0
COc1cccc(N2CCN(c3c4c(nc5ncnn35)CCC4)CC2)c1	0	0	-30.4	0	0	0
SMILES	D1 ag	TRHR PAM	D1 antag	D1 potentiator	TRHR agonist	LDHA inh
Cc1cc(C)n2nc(C(=O)Nc3nc(-c4cccc(Br)c4)cs3)nc2n1	-	-	-	-	-	0
NS(=O)(=O)c1ccc(NC(=S)Nc2ccn(Cc3cccc4ccccc34)n2)cc1	0	0	-53	0	0	0
O=S(=O)(c1ccc(S(=O)(=O)N2CCCC2)cc1)N1CCCCCC1	0	0	-39	0	0	0
O=C(Nc1cccc(C(F)(F)F)c1)c1c(-c2ccc(F)cc2)nc2n1CCS2(=O)=O	-	-	-	-	-	0
COC(=O)c1ccccc1C(=O)OCC(=O)c1ccccc1	-	-	-	-	-	0
CCN(CC)C(=O)c1sc2c(c1C)c(=O)n(Cc1ccccc1)c(=O)n2CC(=O)Nc1ccc(OC)cc1	0	0	-35	0	0	0
O=C(Nc1ccccc1Cl)C1Sc2nnc(-c3ccccc3)n2NC12CCCC2 (stereo unspecified)	-	-	-	-	-	0
COc1cc(CNC2CCCC2)c(Br)cc1OC1CCCC1	0	0	-30	0	0	0
O=C(c1cccc(C(F)(F)F)c1)N1CCN(C(=O)C2CC=CCC2)CC1 (stereo unspecified)	-	-	-	-	-	0
